Composite z-score and z-score data for 16 compounds are collected here from PubChem BioAssay.

Assay [1] relates to Human papillomavirus type 1a protein E7 (residues 44-93). The experiment in a line: small molecules binding HPV E7 44-93 – biochemical, small-molecule microarray, residues 44-93, 635 nm fluorescence, primary screen (AID 1108).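 Also: E7 fragment applied at 1 µg/mL in TBST for 1 h at 4 C; score combines spot fluorescence with its signal to noise ratio.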 To be noted: fluorescence 635 nm, higher = more signal.
Assay [2] in a line: hepatitis C replication reporter changes, two-sided – Huh7 cells, luciferase reporter, HCV replication inhibitor project, primary screen (AID 1109).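 Also: huh7 hepatoma cells harbouring a luciferase neomycin HCV replicon reporter; luciferase luminescence as measure of HCV replicon replication; test concentration not given here.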 To be noted: Huh7 HCV replicon luciferase reporter, 48 h; higher = more signal.
Assay [3] has as its target Left-right determination factor 2 (Homo sapiens) (UniProt O00292). Put plainly: small molecules binding LEFTY2 protein – biochemical, small-molecule microarray, 635 nm fluorescence scan, primary screen (AID 1110). The note with it: higher = more signal.
Assay [4] has as its target Calmodulin-1 (Homo sapiens) (UniProt P0DP23). The experiment in a line: small molecules binding calmodulin-1 with EGTA – biochemical, small-molecule microarray, Cy5-labelled CALM1, profiling panel (AID 1111).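 Also: labelled calmodulin applied in Tris saline Tween buffer holding calcium plus EGTA and DTT.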 The note with it: Cy5-CALM1 binding fluorescence, higher = more signal.
For assay [5] the target is unchanged. Put plainly: small molecules binding Ca-loaded calmodulin-1 – biochemical, small-molecule microarray, Cy5-labelled CALM1, plus calcium, artefact control for SMM control-protein annotation, profiling panel (AID 1112).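 Also: score merges spot fluorescence with signal to noise from triplicate slides.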 The note with it: Cy5-CALM1 binding fluorescence, higher = more signal.
Assay [6] is described as follows: probe aWnt5a binding to arrayed compounds – biochemical, biotinylated probe, 635/667 nm fluorescence, primary screen (AID 1113).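 Also: score merges 667 nm fluorescence intensity with signal-to-noise per printed feature.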 The note with it: small-molecule microarray, higher = more signal.
Assay [7] is described as follows: probe aShh binding to arrayed compounds – biochemical, biotinylated probe, 635/667 nm fluorescence, primary screen (AID 1114).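 Also: probe is biotin-labelled aShh protein from a stem cell growth factor screen; measures binding of labelled protein to compounds printed on the slide; score merges feature fluorescence at 667 nm with signal-to-noise.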 The note with it: small-molecule microarray, higher = more signal.
Assay [8] in a line: probe aNog binding to arrayed compounds – biochemical, biotinylated probe, 635/667 nm fluorescence, primary screen (AID 1115).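 Also: probe is biotinylated aNog protein used at 0.15 µg/mL for 1 h at 4 C; z-score combines 667 nm fluorescence of each spot with its signal to noise.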 The note with it: small-molecule microarray, higher = more signal.
Assay [9] concerns the target Torsin-1A-interacting protein 1 (Homo sapiens) (UniProt Q5JTV8). Put plainly: compound microarray binding of lysate hLAP1 – cell lysate, small-molecule microarray, COS7 lysate, 635/667 nm fluorescence, primary screen (AID 1116). The note with it: 635 nm fluorescence, higher = more signal.
Assay [10] has as its target Alpha-bungarotoxin (Bungarus multicinctus) (UniProt P60615). Put plainly: compounds binding labelled alpha-BTX control protein – biochemical, small-molecule microarray, Alexa647 label, 635/667 nm fluorescence, artefact control for SMM control protein annotation, profiling panel (AID 1117). The note with it: alpha-BTX-A647 binding fluorescence, higher = more signal.

The structures appear in SMILES notation.

Chain of Alpha-bungarotoxin (Bungarus multicinctus) (P60615 whole entry, looked up): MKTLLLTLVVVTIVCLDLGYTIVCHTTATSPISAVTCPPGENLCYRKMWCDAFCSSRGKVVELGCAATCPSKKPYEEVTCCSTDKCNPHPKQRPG
Chain of Torsin-1A-interacting protein 1 (Homo sapiens) (Q5JTV8 whole entry, looked up): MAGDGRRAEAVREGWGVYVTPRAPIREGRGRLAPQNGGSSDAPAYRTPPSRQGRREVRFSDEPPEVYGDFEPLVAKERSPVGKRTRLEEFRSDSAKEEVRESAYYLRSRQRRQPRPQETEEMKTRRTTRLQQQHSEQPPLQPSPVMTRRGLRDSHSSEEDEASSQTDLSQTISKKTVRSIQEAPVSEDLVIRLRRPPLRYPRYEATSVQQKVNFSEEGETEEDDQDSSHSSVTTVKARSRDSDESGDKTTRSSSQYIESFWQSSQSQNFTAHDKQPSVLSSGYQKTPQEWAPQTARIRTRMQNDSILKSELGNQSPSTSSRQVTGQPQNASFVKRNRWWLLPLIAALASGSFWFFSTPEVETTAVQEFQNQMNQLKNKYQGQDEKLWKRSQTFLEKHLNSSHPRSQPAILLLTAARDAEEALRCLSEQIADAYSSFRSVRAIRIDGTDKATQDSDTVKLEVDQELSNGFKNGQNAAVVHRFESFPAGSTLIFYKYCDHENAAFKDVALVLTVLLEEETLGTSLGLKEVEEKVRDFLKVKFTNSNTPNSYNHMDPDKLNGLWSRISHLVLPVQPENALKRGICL
Chain of Left-right determination factor 2 (Homo sapiens) (O00292 whole entry, looked up): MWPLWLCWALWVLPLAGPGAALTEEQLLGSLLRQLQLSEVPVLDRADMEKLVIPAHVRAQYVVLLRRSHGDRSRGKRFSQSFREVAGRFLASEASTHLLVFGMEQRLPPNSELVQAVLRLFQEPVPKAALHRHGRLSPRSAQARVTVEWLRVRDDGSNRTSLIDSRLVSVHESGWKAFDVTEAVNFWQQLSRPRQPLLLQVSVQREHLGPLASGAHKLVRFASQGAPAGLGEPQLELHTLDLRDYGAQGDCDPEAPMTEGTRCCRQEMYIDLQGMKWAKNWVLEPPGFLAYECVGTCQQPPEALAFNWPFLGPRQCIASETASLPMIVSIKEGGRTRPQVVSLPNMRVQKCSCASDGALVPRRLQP

On to `COC(=O)[C@@]1(Cc2ccc(F)cc2)[C@H]2c3cc(C(=O)N4CCCC4)n(Cc4ccc(S(C)(=O)=O)cc4)c3C[C@H]2CN1C(=O)c1ccccc1`, for which the composite z-score turned out to be 1.38 in assay [1]; 0.533 in assay [3]; 1.36 in assay [4]; 1.05 in assay [5]; 0.25 in assay [6]; 0.232 in [7]. Also, the composite z-score turned out to be 1.89 in assay [8], 0.186 in assay [9] and 0.453 in assay [10]. The z-score in [2] is -1.88.
For the compound `O=C1C2C=CC(C(O)CCc3ccccc3)N(Nc3ccccc3F)C2C(=O)N1c1ccccc1` (stereo not given), the composite z-score is 1.29 in assay [1]; -0.208 in assay [3]; 0.611 in assay [4]; 0.11 in assay [5]; 0.229 in assay [6]; 0.13 in assay [7]. Also, the composite z-score in assay [8] stood at 1.03; in assay [9], 1; in [10], 0.324. In assay [2], this compound registered a z-score of -0.83.
For `O=C(OCc1ccccc1)C1=CCC2c3[nH]c4ccccc4c3C(=O)C1N2S(=O)(=O)c1ccccc1[N+](=O)[O-]` (stereo not given), the composite z-score in assay [1] is 1.42; in assay [3], 0.831; in assay [4], 0.418; in assay [5], -0.369; in assay [6] it was 0.0597; in assay [7], 0.14. Moreover, the figures for the composite z-score in [8], in assay [9] and in assay [10] were -0.549, 0.432 and 0.584, respectively. The z-score in [2] was -2.6.
For the compound `CC#CC(=O)Oc1ccccc1C=CC(=O)OCC`, the composite z-score in assay [1] was 0.793; in assay [3], 0.136; in assay [4], 0.0515; in assay [5], -0.27; in assay [6] it was -0.096; in assay [7], -0.0709. In addition, the results for the composite z-score in [8], in [9] and in assay [10] were -0.256, 0.045 and 0.115, respectively. The compound also returned a z-score in assay [2] of -2.16.
`CCCCCN1CC=CC23O[C@@H]4C=CCCOC(=O)C4[C@H]2C(=O)N(CCCCCO)[C@@H]3C1=O` (stereo not given in full): the composite z-score in assay [1] is -0.168; in assay [3] it was -0.368; in assay [4], -0.339; in [5], -0.578; in assay [6], -0.096; in assay [7], -0.243. Besides, the composite z-score in [8] was -0.178; in [9] it was 0.884; in assay [10], -0.99. This compound gave a z-score in assay [2] of -0.605.
Take `C[C@@]1([C@@H](NC(=O)c2ccc(-c3ccccc3)cc2)c2ccc(Cl)cc2)C[C@H]1C1CCCCC1`: the composite z-score in [1] amounted to 1.34; in assay [3] it was 0.279; in assay [4], 1.42; in assay [5], 1.2; in assay [6], 0.0879; in assay [7] it was 0.603. The composite z-score in [8] was 1.03; in assay [9] it was 0.667; in [10], 1.17. The z-score in [2] is -1.18.
For `COc1ccc(C(=O)Nc2ccc(CN3C(=O)[C@]4(O[C@H](CCO)[C@@H]([Si](C)(C)c5ccc(OC)cc5)[C@@H]4C)c4ccccc43)cc2)cc1`, the composite z-score in [1] was 1; in assay [3] it was 0.202; in assay [4] it was 0.564; in assay [5], -0.314; in [6], 0.026; in assay [7], 0.014. In addition, the composite z-score in assay [8] is -0.226; in [9], 0.432; in assay [10] it was 0.509. This compound gave a z-score in assay [2] of -5.09.
Turning to `C[N+](C)(C)CCCCNC(=O)[C@H]1C[C@H]2C(=O)N3CCC[C@H]3C(=O)N2[C@H]1c1cccc(OCCO)c1`, the composite z-score is -1.09 in assay [1]; 0.766 in assay [3]; -0.858 in assay [4]; 1.03 in [5]; -0.0721 in assay [6]; 0.0141 in [7]. The composite z-score in assay [8] was 0.0043; in [9], 0.854; in assay [10] it was -0.912. The compound further came in with a z-score in assay [2] of -0.884.
For `O=C1C[C@@](C(=O)NCC(F)(F)F)(c2ccc([N+](=O)[O-])cc2)[C@@H](c2ccc(CO)cc2I)N1C1CCCCC1`, the composite z-score in assay [1] is 1.47; in assay [3], 0.386; in [4], 0.511; in [5] it was 0.074; in assay [6] it was -0.0758; in assay [7] it was -0.181. The composite z-score in assay [8] worked out at 0.437; in assay [9], 1.62; in assay [10], 0.0759. In assay [2], the z-score is -2.54.
Turning to `COCCOC(=O)N1C(=O)[C@@]2(c3cc(C#CCC(C(=O)OC)C(=O)OC)ccc31)[C@H](c1ccccc1OCCO)N1[C@H](c3ccccc3)[C@H](c3ccccc3)OC(=O)[C@H]1[C@@H]2C(=O)N1CCN(c2ncccn2)CC1`, the composite z-score was determined as 1.37 in [1]; 0.755 in assay [3]; 1.92 in assay [4]; 1.18 in [5]; 0.102 in [6]; 0.166 in [7]. For the same compound, the composite z-score is 0.277 in assay [8], 2.01 in assay [9] and 0.771 in assay [10]. This compound also gave a z-score in assay [2] of -1.99.
As to `COC(=O)[C@@]1(Cc2ccccc2)[C@H]2c3cc(C(=O)N(C)C)n(Cc4ccsc4Br)c3C[C@H]2CN1C(=O)c1ccccc1`, the composite z-score is 1.41 in assay [1]; -0.329 in [3]; 1.79 in assay [4]; 0.463 in assay [5]; 0.107 in assay [6]; 0.342 in assay [7]. Besides, the composite z-score in assay [8] was determined as 1.2; in assay [9], 0.905; in assay [10], 0.626. Further, in assay [2], the z-score is -3.07.
Take `C=C(COC)/C(=C/C[C@@H](OC(=O)c1ccncc1)c1ccc(CO)o1)c1cc(C(=O)OC)ccc1OC`: the composite z-score was 1.4 in [1]; 1.44 in assay [3]; 0.209 in [4]; -0.708 in [5]; 0.0077 in assay [6]; -0.138 in [7]. For the same compound, the composite z-score is -0.18 in assay [8], 0.877 in assay [9] and 0.702 in assay [10]. For the same compound, the z-score in assay [2] was -0.557.
In the case of `COCCOC(=O)N1C(=O)[C@@]2(c3cc(C#Cc4ccc(OC)cc4)ccc31)[C@H](c1ccccc1OCCO)N1[C@H](c3ccccc3)[C@H](c3ccccc3)OC(=O)[C@H]1[C@@H]2C(=O)NC[C@H](O)c1ccccc1`, the composite z-score in assay [1] was 1.44; in assay [3], 0.46; in [4], 1.03; in assay [5], 0.427; in assay [6], -0.0445; in assay [7], 0.0469. Besides, the composite z-score in assay [8] was found to be 0.407; in assay [9] it was 0.819; in assay [10] it was 1.86. Also, in assay [2], the z-score was -2.03.
In the case of `CN1C=C(C(=O)OCCS(C)(=O)=O)C(C(=O)OCCS(C)(=O)=O)=CC(c2ccc(CO)cc2)=CC1C1CC1` (stereo not given), the composite z-score in assay [1] is -0.0095; in assay [3], 0.328; in [4], 0.405; in assay [5] it was -0.306; in assay [6] it was -0.105; in assay [7], -0.0681. In addition, the composite z-score in assay [8] was 0.366; in assay [9] it was 1.83; in assay [10] it was 0.274. The z-score in assay [2] was -0.595.
For `COCCOC(=O)N1C(=O)[C@@]2(c3cc(C#CC4(O)CCCCCC4)ccc31)[C@H](c1ccccc1OCCO)N1[C@H](c3ccccc3)[C@H](c3ccccc3)OC(=O)[C@H]1[C@@H]2C(=O)N1CCN(c2ncccn2)CC1`, the composite z-score in assay [1] was 0.0525; in assay [3], 0.46; in [4] it was 0.156; in assay [5], -0.0855; in assay [6], -0.0944; in assay [7] it was 0.0328. In addition, the composite z-score in [8] came out at 0.612; in assay [9] it was 1.35; in assay [10], 0.509. Also, the z-score in assay [2] is -2.18.
With `COc1cc(COC(C)=O)ccc1OC(C)=O`, the composite z-score in [1] is 0.793; in assay [3], 0.44; in assay [4] it was 0.434; in [5] it was -0.156; in [6], 0.731; in assay [7], -0.093. Further, the values for the composite z-score in assay [8], in [9] and in [10] were -0.0878, 0.299 and -0.0551, respectively. Also, the z-score in [2] was -0.785.
